Source: PubChem BioAssay
A number with no mark means an inactive call. The rule behind the calls is not given here.

Test: blockers of DNA damage checkpoint Chk1 activation – imaging, HeLa, hydroxyurea, phospho-Chk1 antibody, percent positive cells, primary screen (AID 1186)
Details: hydroxyurea-induced phospho-Chk1 immunofluorescence imaging, higher = more signal

SMILES	z-score
CCOC(=O)C[C@H]1[C@H](OC(=O)c2cc3ccccc3oc2=O)[C@@H](NC(=O)C2CCCCC2)c2cc(OCCCO)ccc2N1C(=O)Cc1ccc(OC)cc1	0.521
CC(C)C(=C=CC[C@@H](O)c1cccc(OCCO)c1)CCO	-0.19
C=C(COC)/C(=C/C[C@H](OC(=O)c1ccncc1)c1cccc(OCCO)c1)c1cnc2ccccc2c1	0.321
CC(C)CNC(=O)[C@@H]1c2ccccc2C(=O)N(Cc2ccccc2)[C@H]1c1ccc(CO)cc1	0.212
C=C(COC)C(=O)CC[C@@H](OC(C)=O)c1ccc(OCCO)cc1	0.0887
CCCCC(=C=CC[C@H](O)c1ccc(OCCO)cc1)C[C@H](O)c1ccccn1	0.203
CC(C)c1ccc(NN2C(C(O)C(C)C)C=CC3C(=O)N(c4ccccc4)C(=O)C32)cc1 (stereo not given)	-0.172
COCCOC(=O)N1C(=O)[C@@]2(c3cc(C#CC4=CCCCC4)ccc31)[C@H](C(=O)N1CCN(c3ncccn3)CC1)[C@H]1C(=O)O[C@H](c3ccccc3)[C@H](c3ccccc3)N1[C@@H]2c1ccccc1OCCO	-0.274
CC(C)C(=C=CC[C@@H](O)c1ccccc1OCCO)C[C@@H](O)c1cc(Cl)cc(Cl)c1O	-0.059
COc1ccc(C(O)C2C=CC3C(=O)N(C)C(=O)C3N2Nc2ccc([N+](=O)[O-])cc2[N+](=O)[O-])cc1OCc1ccccc1 (stereo not given)	0.47

Test: blockers of DNA damage checkpoint Chk1 activation – imaging, HeLa, hydroxyurea, phospho-Chk1 nuclear intensity, primary screen (AID 1187); note: test concentration not given here
Details: hydroxyurea-induced phospho-Chk1 immunofluorescence imaging, higher = more signal

SMILES	z-score
O=C1OCCC/C=C\[C@H]2OC34C=CCN(Cc5ccccc5)C(=O)[C@H]3N(CCCCCO)C(=O)[C@@H]4C12 (stereo not given in full)	0.249
CO[C@H]1O[C@H](CO)[C@@H](OC(=O)Nc2ccc(C(F)(F)F)cc2)[C@H](OC(=O)Nc2ccccc2-c2ccccc2)[C@H]1OC(=O)Nc1ccccc1-c1ccccc1	0.784
COCCOC(=O)N1C(=O)[C@@]2(c3cc(C#CCCO)ccc31)[C@H](C(=O)N1CCN(c3ncccn3)CC1)[C@H]1C(=O)O[C@H](c3ccccc3)[C@H](c3ccccc3)N1[C@@H]2c1ccc(O)cc1	-0.772
[N-]=[N+]=NCc1ccccc1[C@H]1OC(c2ccc(OCCCO)cc2)=N[C@@]1(Cc1ccccc1)C(=O)N1CCOCC1	-0.185
C=CCC(OC(C)=O)[C@@H]1[C@@H](N(Cc2ccc(-c3ccccc3)cc2)C(=O)c2ccc(C)cc2)c2cc(OCCCO)ccc2N1C(=O)c1ccc2ccccc2c1 (stereo not given in full)	-0.221
CCCCC(O)C1C=CC2C(=O)N(C)C(=O)C2N1Nc1ccccc1 (stereo not given)	-0.0493
COCCOC(=O)N1C(=O)[C@@]2(c3cc(C#CCC(C(=O)OC)C(=O)OC)ccc31)[C@H](C(=O)N1CCCCCCC1)[C@H]1C(=O)O[C@H](c3ccccc3)[C@H](c3ccccc3)N1[C@@H]2c1ccccc1OCCO	0.0392
COC(=O)[C@@]1(Cc2ccccc2)[C@H]2c3cc(C(=O)N4CCCC4)n(Cc4ccc(C(F)(F)F)nc4)c3C[C@H]2CN1C(=O)c1ccccc1	0.114
CN1C(=O)[C@]2(CCS(=O)(=O)c3ccccc3)N=C(c3ccc(OCCCO)cc3)O[C@@H]2c2ccccc21	0.271
C=CCC(OC(C)=O)[C@@H]1[C@@H](N(Cc2cccc3ccccc23)C(=O)c2cccc3ccccc23)c2cc(OCCCO)ccc2N1C(=O)Cc1ccc2ccccc2c1 (stereo not given in full)	0.42
CCCCNC(=O)c1ccc(C#C[Si](C)(C)C)c(OC(C)=O)c1	0.103
CCOC(=O)C1=CC[C@@H](c2ccccc2Cl)N(S(=O)(=O)c2ccc(C)cc2)[C@H]1c1cccc(OC)c1	-0.553
Cc1ccc(F)cc1S(=O)(=O)N[C@@H]1CCN(Cc2ccc3c(c2)OCO3)C1	-0.271
C#CCN(C/C=C/c1ccccc1)[C@H](CO[Si](C)(C)C(C)(C)C)c1ccccc1	-0.274
N[C@@H](Cc1ccccc1)Cn1cc(C2(O)CCCCC2)nn1	0.426
COCCOC(=O)N1C(=O)[C@@]2(c3cc(C#CCC(C(=O)OC)C(=O)OC)ccc31)[C@H](c1ccc(OCCO)cc1)N1[C@H](c3ccccc3)[C@H](c3ccccc3)OC(=O)[C@H]1[C@@H]2C(=O)N1CCCCCCC1	0.106
COc1ccc(NC(=O)O[C@H]2[C@H](OC(=O)Nc3ccc4c(c3)OCO4)[C@H](OC(=O)Nc3ccc4c(c3)OCO4)[C@@H](OC)O[C@@H]2CO)cc1	0.267
COc1ccc(NN2C(C(O)c3cc(C(F)(F)F)cc(C(F)(F)F)c3)C=CC3C(=O)N(C4CCCCC4)C(=O)C32)cc1 (stereo not given)	-2.01

SMILES	z-score
COCCOC(=O)N1C(=O)[C@@]2(c3cc(C#Cc4ccc(OC)cc4)ccc31)[C@H](C(=O)Nc1nc3ccccc3s1)[C@H]1C(=O)O[C@H](c3ccccc3)[C@H](c3ccccc3)N1[C@@H]2c1ccccc1OCCO	-0.538
C=C(COC)/C(=C/C[C@H](OC(=O)c1ccncc1)c1ccc(OCCO)cc1)c1cc(C(=O)OC)ccc1OC	0.159
COc1ccc([Si](C)(C)[C@H]2[C@H](CCO)O[C@@]3(C(=O)N(Cc4ccccc4)c4ccc(N(C=O)c5ccccc5)cc43)[C@@H]2C)cc1	1.49
C=CC[C@]1(C(=O)OC)N=C(c2ccc(OCCCO)cc2)O[C@H]1c1ccccc1N=[N+]=[N-]	0.059
COc1ccccc1CN1C(=O)c2ccccc2[C@](Cc2ccccc2I)(C(=O)NCCCN(C)C)[C@@H]1c1ccc(CO)cc1	-0.184
CC1CC/C=C\[C@H]2OC34C=CCN(c5ccc(Cl)cc5)C(=O)[C@H]3N(CCCO)C(=O)[C@]4(C)C2C(=O)O1 (stereo not given in full)	0.117
CC[C@H](C)C(=O)O[C@H]1CC[C@]2(C)C3=C(CCC2C1(C)C)[C@]1(C)CC[C@H]([C@H](C)CCCC(C)C)[C@@]1(C)CC3 (stereo not given in full)	-0.829
CCOC(=O)C[C@H]1[C@H](OC(=O)c2cc3ccccc3oc2=O)[C@@H](NC(=O)C2CCCCC2)c2cc(OCCCO)ccc2N1C(=O)Cc1ccc(OC)cc1	-0.306
CC(C)C(=C=CC[C@@H](O)c1cccc(OCCO)c1)CCO	0.247
C=C(COC)/C(=C/C[C@H](OC(=O)c1ccncc1)c1cccc(OCCO)c1)c1cnc2ccccc2c1	0.275
CC(C)CNC(=O)[C@@H]1c2ccccc2C(=O)N(Cc2ccccc2)[C@H]1c1ccc(CO)cc1	-0.161
C=C(COC)C(=O)CC[C@@H](OC(C)=O)c1ccc(OCCO)cc1	0.241
CCCCC(=C=CC[C@H](O)c1ccc(OCCO)cc1)C[C@H](O)c1ccccn1	0.451
CC(C)c1ccc(NN2C(C(O)C(C)C)C=CC3C(=O)N(c4ccccc4)C(=O)C32)cc1 (stereo not given)	-0.0386
COCCOC(=O)N1C(=O)[C@@]2(c3cc(C#CC4=CCCCC4)ccc31)[C@H](C(=O)N1CCN(c3ncccn3)CC1)[C@H]1C(=O)O[C@H](c3ccccc3)[C@H](c3ccccc3)N1[C@@H]2c1ccccc1OCCO	-0.475
CC(C)C(=C=CC[C@@H](O)c1ccccc1OCCO)C[C@@H](O)c1cc(Cl)cc(Cl)c1O	0.189
COc1ccc(C(O)C2C=CC3C(=O)N(C)C(=O)C3N2Nc2ccc([N+](=O)[O-])cc2[N+](=O)[O-])cc1OCc1ccccc1 (stereo not given)	0.219
